Data reported in PubChem BioAssay AID1159580 (chemical genetic matrix, 2015).
Several values for one entry are separate records, joined by “and”; a condition that tells them apart may be missing. Equal values may be shown once. The whole screen tested about 5,500 compounds, of which about 2,000 (36%) were called active. Another 18% or so got no clear call; they are omitted. Cut-off read from the data, not from the text of the source: active = normalized growth mostly below about 0.91 (no sharp cut-off); inconclusive = no clear call, values can overlap the other calls; inactive = mostly above about 0.92. Some of the results follow.

Test: chemical genetic growth profiling, strain panel (AID 1159580);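 note: tested at 20 µM; growth read once vehicle control cultures reached saturation at 30 °C; 1 = growth at the plate median or of vehicle wells; lower values mean less growth of the strain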
Conditions: S. cerevisiae deletion strains, growth OD

Measured: normalized growth

CC[C@@]1(O)C[C@H](O[C@H]2C[C@H](N(C)C)[C@H](O)[C@H](C)O2)c2c(cc3c(c2O)C(=O)c2c(O)ccc(O)c2C3=O)[C@H]1C(=O)OC
0.121 (active) and 0.997 (inactive): locus YJL095W, strain BCK1, stronger effect = lower value
0.113 (active) and 0.995 (inactive): locus YHR030C, strain SLT2, stronger effect = lower value
inactive: locus YBR009C, strain hhf1, stronger effect = lower value 0.924 | locus YBR171W, strain sec66, stronger effect = lower value 1.03 | locus YCL069W, strain vba3, stronger effect = lower value 0.948 | locus YCR088W, strain abp1, stronger effect = lower value 0.954 | locus YDL005C, strain med2, stronger effect = lower value 1.03 | locus YDL040C, strain nat1, stronger effect = lower value 0.962 | locus YDL185W, strain tfp1, stronger effect = lower value 0.956 | locus YDR001C, strain nth1, stronger effect = lower value 0.932 | locus YDR159W, strain sac3, stronger effect = lower value 0.906 | locus YDR195W, strain ref2 1.05 | locus YDR392W, strain spt3, stronger effect = lower value 0.823 | locus YEL003W, strain gim4, stronger effect = lower value 0.942 | locus YER016W, strain bim1, stronger effect = lower value 0.954 | locus YGL078C, strain dbp3, stronger effect = lower value 0.973 | locus YGL167C, strain pmr1, stronger effect = lower value 0.955 | locus YGL227W, strain vid30, stronger effect = lower value 1.02 | locus YGL240W, strain doc1, stronger effect = lower value 0.966 | locus YHR013C, strain ard1, stronger effect = lower value 0.935 | locus YHR079C, strain IRE1, stronger effect = lower value 0.987 | locus YIL125W, strain kgd1, stronger effect = lower value 0.959 | locus YJL115W, strain asf1, stronger effect = lower value 0.947 | locus YJL129C, strain trk1, stronger effect = lower value 1.05 | locus YJL154C, strain vps35, stronger effect = lower value 0.929
active: locus YAL021C, strain ccr4, stronger effect = lower value 0.83 | locus YAL026C, strain drs2, stronger effect = lower value 0.813 | locus YAL030W, strain snc1, stronger effect = lower value 0.919 | locus YBL061C, strain skt5, stronger effect = lower value 0.875 | locus YBR021W, strain FUR4, stronger effect = lower value 0.143 | locus YBR023C, strain chs3, stronger effect = lower value 1.52 [resistant] | locus YBR229C, strain ROT2, stronger effect = lower value 0.152 | locus YBR231C, strain swc5, stronger effect = lower value 0.794 | locus YBR279W, strain paf1, stronger effect = lower value 0.901 | locus YCL011C, strain gbp2, stronger effect = lower value 0.0988 | locus YCL016C, strain dcc1, stronger effect = lower value 0.893 | locus YCL029C, strain bik1, stronger effect = lower value 0.205 | locus YDL035C, strain GPR1, stronger effect = lower value 0.0755 | locus YDL074C, strain BRE1, stronger effect = lower value 0.141 | locus YDL101C, strain DUN1, stronger effect = lower value 0.0945 | locus YDL134C, strain PPH21, stronger effect = lower value 0.0874 | locus YDL192W, strain arf1, stronger effect = lower value 0.106 | locus YDR069C, strain doa4, stronger effect = lower value 0.68 | locus YDR101C, strain arx1, stronger effect = lower value 0.18 | locus YDR137W, strain rgp1, stronger effect = lower value 0.703 | locus YDR150W, strain NUM1, stronger effect = lower value 0.112 | locus YDR162C, strain NBP2, stronger effect = lower value 0.0578 | locus YDR297W, strain sur2, stronger effect = lower value 0.873 | locus YDR318W, strain mcm21, stronger effect = lower value 0.125 | locus YDR334W, strain swr1, stronger effect = lower value 0.816 | locus YDR335W, strain msn5, stronger effect = lower value 0.854 | locus YDR388W, stronger effect = lower value 0.0868 | locus YDR502C, strain sam2, stronger effect = lower value 0.125 | locus YEL037C, strain rad23, stronger effect = lower value 0.874 | locus YEL061C, strain CIN8 (second series), stronger effect = lower value 0.879 | locus YEL061C, strain CIN8, stronger effect = lower value 0.071 | locus YER015W, strain faa2, stronger effect = lower value 0.821 | locus YER110C, stronger effect = lower value 0.559 | locus YER111C, strain swi4, stronger effect = lower value 0.767 | locus YER155C, strain BEM2 (second series), stronger effect = lower value 0.848 | locus YER155C, strain BEM2, stronger effect = lower value 0.144 | locus YER167W, strain BCK2, stronger effect = lower value 0.0725 | locus YFR010W, strain ubp6, stronger effect = lower value 0.813 | locus YGL086W, strain mad1, stronger effect = lower value 0.281 | locus YGL173C, strain kem1, stronger effect = lower value 0.716 | locus YGL248W, strain PDE1, stronger effect = lower value 0.0787 | locus YGL253W, strain hxk2, stronger effect = lower value 0.86 | locus YGR078C, strain PAC10, stronger effect = lower value 0.0806 | locus YGR135W, strain pre9, stronger effect = lower value 0.0948 | locus YGR252W, strain gcn5, stronger effect = lower value 0.225 | locus YHR027C, strain rpn1, stronger effect = lower value 0.812 | locus YHR079C, strain IRE1 (second series), stronger effect = lower value 0.477 | locus YHR094C, strain hxt1, stronger effect = lower value 0.402 | locus YHR129C, strain ARP1, stronger effect = lower value 0.0918 | locus YHR142W, strain chs7, stronger effect = lower value 0.745 | locus YHR200W, strain rpn10, stronger effect = lower value 0.0997 | locus YIL066C, strain RNR3, stronger effect = lower value 0.073 | locus YIL073C, strain SPO22, stronger effect = lower value 0.134 | locus YIR030C, strain dcg1, stronger effect = lower value 0.179 | locus YJL092W, strain hpr5, stronger effect = lower value 0.905 | locus YJL095W, strain BCK1 (second series), stronger effect = lower value 0.877 | locus YJL134W, strain LCB3, stronger effect = lower value 0.167 | locus YJL164C, strain tpk1, stronger effect = lower value 0.832 | locus YJL166W, strain qcr8, stronger effect = lower value 0.875 | locus YJL168C, strain set2, stronger effect = lower value 0.272 | locus YJL187C, strain SWE1 (second series), stronger effect = lower value 0.0876 | locus YJR043C, strain POL32, stronger effect = lower value 0.113
